Screening results from PubChem.
Sampled rows, rich in hits. Any-hit rate of the full collection: about 2.8%.
Pol iota inh – qHTS for Inhibitors of Polymerase Iota. DNA polymerase iota (Homo sapiens), Q9UNA4. Potency, µM (series often up to 115 µM), most hits filed as inhibitors. actives 1% (n = 390,000). Pol iota fluorescent replication assay, 10 min
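Fluorescent replication assay read twice, at 0 min and 10 min after adding 50 nM (final) substrate. Enzyme (10 nM) and compounds were first incubated 15 min at room temperature; enzyme-free buffer wells were negative controls.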
Pol eta inh-1 – qHTS for Inhibitors of Polymerase Eta. AID 588591, 2011. recombinant Pol eta, fluorescent DNA replication assay. DNA polymerase eta (Homo sapiens), Q9Y253. actives 1.2% (n = 390,000). Potency, µM (top dose mostly 114 µM), usual class: inhibitors
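Fluorescent replication assay: 50 nM final substrate added after a 15 min room-temperature compound preincubation with 10 nM enzyme. Signal taken at 0 min and again at 10 min.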
PI5P4Ka inh – qHTS for Inhibitors of phosphatidylinositol 5-phosphate 4-kinase (PI5P4K); PI5P4Kalpha enzyme, ADP-Glo luminescence, 60 min; stronger effect = lower value; max response, %; actives 1.2% (n = 330,000); active = max response of -50% or lower; inconclusive = between -30% and -50%; inactive = -30% or higher; note: value at the top dose of about 77 µM
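Quantitative HTS of the MLSMR library against PI5P4Kalpha with substrate. ATP added last at 5 microM final; room temperature, 60 minutes. Remaining ATP depleted, ADP converted and read as luminescence.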
WRN helicase inh-1 – qHTS for Inhibitors of WRN Helicase | Bifunctional 3'-5' exonuclease/ATP-dependent helicase WRN (Homo sapiens), Q14191 | WRN helicase unwinding, fluorescent forked duplex, kinetic | Potency, µM (highest dose often 114 µM), most hits filed as inhibitors | actives 0.46% (n = 360,000) | AID 651768, 2012; note: nearly all actives have a fitted effect of over 55% in size
Target sequence (Q14191 whole entry, looked up): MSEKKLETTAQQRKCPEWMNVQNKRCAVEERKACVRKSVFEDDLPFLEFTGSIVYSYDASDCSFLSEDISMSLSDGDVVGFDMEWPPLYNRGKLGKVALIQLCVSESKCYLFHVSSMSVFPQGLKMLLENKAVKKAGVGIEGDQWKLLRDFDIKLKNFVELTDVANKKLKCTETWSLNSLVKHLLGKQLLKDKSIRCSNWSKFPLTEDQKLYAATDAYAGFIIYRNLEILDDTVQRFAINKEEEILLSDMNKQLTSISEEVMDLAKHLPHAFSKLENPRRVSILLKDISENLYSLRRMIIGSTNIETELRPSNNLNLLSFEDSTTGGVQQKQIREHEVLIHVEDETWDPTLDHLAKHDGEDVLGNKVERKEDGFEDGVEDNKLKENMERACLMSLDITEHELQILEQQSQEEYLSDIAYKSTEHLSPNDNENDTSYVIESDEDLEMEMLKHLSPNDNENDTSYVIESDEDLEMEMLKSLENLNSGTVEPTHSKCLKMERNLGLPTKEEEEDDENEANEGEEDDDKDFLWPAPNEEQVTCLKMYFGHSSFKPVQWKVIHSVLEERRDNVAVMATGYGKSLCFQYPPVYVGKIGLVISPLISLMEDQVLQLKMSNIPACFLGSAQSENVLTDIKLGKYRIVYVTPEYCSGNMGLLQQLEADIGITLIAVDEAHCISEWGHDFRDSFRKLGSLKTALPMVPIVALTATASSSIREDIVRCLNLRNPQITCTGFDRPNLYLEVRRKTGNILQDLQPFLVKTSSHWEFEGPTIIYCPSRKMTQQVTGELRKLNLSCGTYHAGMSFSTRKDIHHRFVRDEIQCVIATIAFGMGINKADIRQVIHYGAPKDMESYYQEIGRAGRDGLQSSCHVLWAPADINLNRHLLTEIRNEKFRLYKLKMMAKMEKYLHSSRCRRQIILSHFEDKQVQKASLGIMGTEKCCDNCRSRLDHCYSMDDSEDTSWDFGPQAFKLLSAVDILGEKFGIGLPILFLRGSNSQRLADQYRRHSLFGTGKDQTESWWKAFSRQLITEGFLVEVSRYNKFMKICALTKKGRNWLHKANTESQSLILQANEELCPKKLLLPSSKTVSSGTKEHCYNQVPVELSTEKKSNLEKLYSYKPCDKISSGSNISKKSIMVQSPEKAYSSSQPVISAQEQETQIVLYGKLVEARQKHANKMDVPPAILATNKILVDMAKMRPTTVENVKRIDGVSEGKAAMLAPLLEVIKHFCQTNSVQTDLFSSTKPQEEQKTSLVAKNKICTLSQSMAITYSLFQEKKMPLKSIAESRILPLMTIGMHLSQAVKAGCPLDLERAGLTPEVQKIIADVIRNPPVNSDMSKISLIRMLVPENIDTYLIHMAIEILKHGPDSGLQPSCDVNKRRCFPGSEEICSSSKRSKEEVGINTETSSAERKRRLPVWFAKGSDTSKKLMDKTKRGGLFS
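Enzyme (20 nM final) and test compound sit together 15 min at room temperature before substrate addition. Substrate is a single-forked duplex oligonucleotide (100 nM) labelled with fluorophore and quencher, with 2 mM ATP; helicase unwinding raises red fluorescence, read kinetically.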
Pol kappa inh-1 – qHTS for Inhibitors of Polymerase Kappa | DNA polymerase kappa (Homo sapiens), Q9UBT6 | purified Pol kappa, fluorescent DNA synthesis assay, 10 min | Potency, µM (highest dose often 107 µM), usual class: inhibitors | actives 0.53% (n = 400,000) | AID 588579, 2011
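Readout: fluorescence, taken kinetically at 0 and 10 min. Conditions: 10 nM Pol kappa, 15 min RT compound preincubation, 50 nM substrate final. Controls: enzyme-free buffer wells.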
Pol beta inh – qHTS Assay for Inhibitors of DNA Polymerase Beta; P06746; Pol beta primer extension/strand displacement, fluorescence kinetic; Potency, µM (top dose mostly 114 µM), hits mostly inhibitors; actives 1.3% (n = 340,000)
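Pol beta (10 nM) and compounds were preincubated 15 min at room temperature, then 50 nM substrate (final) started primer extension/strand displacement. Reads were taken at 0 and 10 min; concentration-response data were fitted to a four-parameter Hill equation.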
TbPGK inh – qHTS for inhibitors of Phosphogylcerate Kinase: Hit Validation Screen. shares compounds with Pol kappa inh-1. Potency, µM (top dose mostly 57.5 µM), hits mostly inhibitors. TbPGK coupled GAPDH assay, Kinase-Glo luminescence. actives 79% (n = 500); note: nearly all actives have a fitted effect of over 65% in size
Pol iota confirm – qHTS for Inhibitors of Polymerase Iota: Confirmatory Assay for Cherry-picked Compounds; shares compounds with Pol kappa inh-1; Potency, µM, most hits filed as inhibitors; Pol iota primer extension, TAMRA/BHQ fluorescence; actives 77% (n = 1,500)
Pol kappa inh-2 – qHTS for Inhibitors of Polymerase Kappa: Confirmatory Assay for Cherry-picked Compounds | shares compounds with Pol eta inh-1 | purified Pol-kappa, fluorescent strand-displacement substrate | Potency, µM, most hits filed as inhibitors | actives 76% (n = 920)
Pol eta inh-2 – qHTS for Inhibitors of Polymerase Eta: Confirmatory Assay for Cherry-picked Compounds. Potency, µM, actives largely listed as inhibitors. shares compounds with Pol eta inh-1. Pol eta primer extension, TAMRA/BHQ fluorescence, 10 min. actives 64% (n = 2,600)
WRN helicase inh-2 – qHTS for Inhibitors of WRN Helicase: Confirmatory Assay for Cherry-picked Compounds; actives 63% (n = 610); WRN helicase DNA unwinding, fluorescence kinetic; AID 720497, 2013; shares compounds with WRN helicase inh-1; Potency, µM (doses to about 57.1 µM), usual class: inhibitors; note: nearly all actives have a fitted effect of over 65% in size
TO displacement – qHTS for Inhibitors of WRN Helicase: Thiazole Orange DNA Binding Counterscreen | shares compounds with WRN helicase inh-1 | thiazole orange DNA binding displacement, fluorescence | Potency, µM (highest dose often 57.1 µM), most hits filed as inhibitors | actives 10% (n = 610) | AID 720499, 2013;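 note: drop in dye fluorescence marks compound binding to DNA; nearly all actives have a fitted effect of over 60% in size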
BLM helicase inh – qHTS for Inhibitors of WRN Helicase: BLM Helicase Counterscreen for WRN Inhibitors. Recombinant BLM helicase DNA unwinding, red fluorescence. actives 60% (n = 610). shares compounds with WRN helicase inh-1. Potency, µM (series often up to 57.1 µM), most hits filed as inhibitors. AID 720503, 2013; note: nearly all actives have a fitted effect of over 60% in size
Hits are given with their value; . = inactive; ? = inconclusive; / = not tested or not shown; [ ] = dose if it differs, or a comment. Unless noted, calls come from the whole dose curve; as a rule, active = well fitted curve in the direction sought with a large enough effect; inconclusive = small, poorly fitted or top-dose-only effect, or another doubt; inactive = no such curve, though single readings can be large; an effect the other way counts as inactive or inconclusive.

SMILES	Pol iota inh	Pol eta inh-1	PI5P4Ka inh	WRN helicase inh-1	Pol kappa inh-1	Pol beta inh	Pol eta inh-2	others
O=c1[nH]c(O)c(/C=C2/C=CC(c3cc(Cl)ccc3Cl)=N2)c(=O)[nH]1	.	18µM	.	.	.	.	?
Cn1ncc2c(NCc3ccco3)ncnc21	?	/	/	/	.	/	/
Cc1ccccc1N1C(=O)NC(=O)/C(=C\c2cnn(-c3ccccc3)c2)C1=O	.	22µM	-72	?	.	16µM	?
Cc1cc(/C=C2\C(=O)NC(=O)N(c3cccc(F)c3)C2=O)c(C)n1-c1ccc(C(=O)O)c(Cl)c1	?	14µM	?	.[11.6 µM]	?	25µM	34
CN1C(=O)/C(=C/C=C/c2ccco2)C(=O)NC1=S	10µM	5.6µM	-90	35µM	25µM	?	/	TbPGK inh=5.2µM;WRN helicase inh-2=15µM;TO displacement=.;BLM helicase inh=8.6µM
CC(C)(C)n1cccc1/C=C1\C(=O)NC(=O)N(c2ccccc2)C1=O	?	.	.	.	.	.	/
Cc1ccc(OCCn2cccc2/C=C2/C(=O)NC(=O)N(Cc3ccco3)C2=O)cc1	8.9µM	20µM	?	?	28µM	.	67
Cc1c(Cl)cccc1N1C(=O)NC(=O)/C(=C\c2cc(C)n(-c3cccc(C(=O)O)c3C)c2C)C1=O	11µM	35µM	.	.[11.6 µM]	79µM	?	?
CN(C)C(CSC(N)=O)CSC(N)=O	/	/	/	/	.[12 µM]	/	/
Cc1ccc(C(=O)N2CCc3cc(CNC(=O)c4ccnn4C)ccc32)cc1	.	.	/	/	.	.	/
CCN1/C(=C/C=C/C2=[N+](CC)c3ccccc3C2(C)C)C(C)(C)c2ccccc21	/	32µM	?	4.7µM	/	/	67	Pol iota confirm=38;Pol kappa inh-2=67;WRN helicase inh-2=22µM;TO displacement=.;BLM helicase inh=22µM
OC[C@@H]1O[C@H](OC2[C@@H](O)[C@@H](O)C(O)O[C@@H]2CO)[C@H](O)[C@@H](O)[C@@H]1OC1O[C@H](CO)[C@@H](O)[C@H](O)[C@@H]1O (stereo not given in full)	/	/	/	/	.	/	/
Cc1ccsc1/C=N/NC(=O)c1cccc(S(=O)(=O)Nc2ccccc2Cl)c1	.	.	.	?	.	.	/
CSc1ncc(/C=C2/C(=O)NC(=O)N(C)C2=O)cn1	.	.	?	?	.	.	/
O=C1NC(=O)C(=Cc2ccc3c(c2)OCO3)C(=O)N1	/	/	/	/	/	.	/
O=c1[nH]c(=S)n(CCC2=CCCCC2)c(O)c1C=NCc1cccnc1	/	/	/	/	/	.	/
COc1cc(N2CCOCC2)ccc1C=C1C(=O)NC(=O)NC1=O	?	.	.	.	.	?	/
Cc1cc(/C=C2\C(=O)NC(=O)N(Cc3ccco3)C2=O)c(C)n1-c1ccc(O)cc1	?	20µM	-83	?	40µM	11µM	?
O=C(O)CCC(=O)NCCC1=c2ccccc2=N/C1=C\c1c(O)n(Cc2ccc(F)cc2)c(=S)[nH]c1=O	?	50µM	-85	79µM	?	.	?
CC1OC(O[C@H]2C[C@@H](O)[C@]3(CO)[C@@H]4C(CC[C@]3(O)C2)[C@@]2(O)CC[C@H](C3=CC(=O)OC3)[C@@]2(C)C[C@H]4O)C(O)C(O)C1O (stereo not given in full)	/	/	/	/	.[19.4 µM]	/	/
CC1OC(O[C@H]2C[C@@H](O)[C@]3(CO)[C@H]4[C@H](O)C[C@]5(C)[C@@H](C6=CC(=O)OC6)CC[C@]5(O)[C@@H]4CC[C@]3(O)C2)C(O)C(O)C1O (stereo not given in full)	.	/	/	/	.	/	/
O=C1NC(=O)N(Cc2ccc(F)cc2)C(=O)/C1=C\c1ccoc1	14µM	22µM	-93	32µM	25µM	?	30	Pol iota confirm=19;Pol kappa inh-2=17;WRN helicase inh-2=5.4µM;TO displacement=.;BLM helicase inh=3µM
CCOC(=O)N1CCN(/[N+]([O-])=N/Oc2ccc([N+](=O)[O-])cc2[N+](=O)[O-])CC1C (stereo not given)	?	/	/	/	.	/	/
COc1cccc(-c2nc3c(C#N)c[nH]n3c2NC2CCCCC2)c1OC	.	.	/	/	.	.	/
COc1cccc(OC)c1-c1nn2c(-c3n[nH]c4c3CCC4)nnc2s1	5µM	/	/	/	79µM	/	?	Pol iota confirm=?;WRN helicase inh-2=?;TO displacement=?;BLM helicase inh=?
Cc1ccc(-n2c(C)cc(/C=C3/C(=O)NC(=O)N(Cc4ccco4)C3=O)c2C)cc1	20µM	50µM	.	.[11.6 µM]	?	?	?
O=C1NC(=O)N(Cc2ccco2)C(=O)/C1=C/C=C/c1ccco1	?	4µM	-83	20µM	14µM	?	4.8	Pol iota confirm=6.7;WRN helicase inh-2=11µM;TO displacement=.;BLM helicase inh=6.1µM
CCC(C)(C)O	/	/	/	/	.	/	/
C[n+]1c2cc(N)ccc2cc2ccc(N)cc21	7.9µM	45µM	?	18µM	22µM	/	30	Pol iota confirm=9.5;Pol kappa inh-2=7.5;WRN helicase inh-2=11µM;BLM helicase inh=12µM
COc1ccccc1NC(=O)c1oc2ccccc2c1NC(=O)COc1cccc(C)c1	.	.	/	/	.	.	/
